This is a sample that favours compounds with a hit; in the whole collection about 2.8% have one here.
WRN helicase inh-1: qHTS for Inhibitors of WRN Helicase. 0.46% of 360,000 active. Bifunctional 3'-5' exonuclease/ATP-dependent helicase WRN (Homo sapiens), Q14191. WRN helicase unwinding, fluorescent forked duplex, kinetic. Potency, µM (titrated, usually from 114 µM), inactives show at the top dose activity change, negative = inhibition, usual class: inhibitors; also: potency is read from the fitted curve at half-maximal effect; % is scaled to controls: 0 for no effect and ±100 for the full control effect; nearly all actives have a fitted effect of over 55% in size
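Enzyme (20 nM final) and test compound sit together 15 min at room temperature before substrate addition. Substrate is a single-forked duplex oligonucleotide (100 nM) labelled with fluorophore and quencher, with 2 mM ATP; helicase unwinding raises red fluorescence, read kinetically.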
Pol eta inh: qHTS for Inhibitors of Polymerase Eta | 1.2% of 390,000 active | DNA polymerase eta (Homo sapiens), Q9Y253 | recombinant Pol eta, fluorescent DNA replication assay | Potency, µM (top dose mostly 114 µM), without a hit: at the top dose activity change, negative = inhibition, hits mostly inhibitors | AID 588591, 2011; also: potency is read from the fitted curve at half-maximal effect; % is scaled to controls: 0 for no effect and ±100 for the full control effect
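Pol eta (10 nM) was preincubated with compounds for 15 min at room temperature, after which fluorescent replication substrate (50 nM final) was added to start the reaction. Fluorescence was read kinetically at 0 and 10 min.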
PI5P4Ka inh: qHTS for Inhibitors of phosphatidylinositol 5-phosphate 4-kinase (PI5P4K) | Phosphatidylinositol 5-phosphate 4-kinase type-2 alpha (Homo sapiens), P48426 | PI5P4Kalpha enzyme, ADP-Glo luminescence, 60 min; hits give low values | max response, % | 1.2% of 330,000 active; active = max response of -50% or lower; inconclusive = between -30% and -50%; inactive = -30% or higher; also: value at the top dose of about 77 µM; % is scaled to controls: 0 for no effect and ±100 for the full control effect
Target sequence (P48426 whole entry, looked up): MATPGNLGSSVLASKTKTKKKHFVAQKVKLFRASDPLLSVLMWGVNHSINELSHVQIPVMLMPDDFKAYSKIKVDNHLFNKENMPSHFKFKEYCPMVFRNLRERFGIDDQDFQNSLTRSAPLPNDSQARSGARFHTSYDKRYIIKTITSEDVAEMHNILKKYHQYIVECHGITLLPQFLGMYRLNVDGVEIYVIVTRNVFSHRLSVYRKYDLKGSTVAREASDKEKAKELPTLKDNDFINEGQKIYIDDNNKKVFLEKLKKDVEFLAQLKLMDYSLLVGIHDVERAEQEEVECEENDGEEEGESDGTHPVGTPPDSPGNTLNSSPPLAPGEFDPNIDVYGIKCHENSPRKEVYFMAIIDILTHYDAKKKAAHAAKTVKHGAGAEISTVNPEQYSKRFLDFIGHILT
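Luminescence from ADP-Glo served as readout of PI5P4Kalpha activity in a qHTS format. Reaction: enzyme, substrate, compound, ATP at 5 microM final, 60 min at RT.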
POLI inh: qHTS for Inhibitors of Polymerase Iota; Pol iota fluorescent replication assay, 10 min; 1% of 390,000 active; Potency, µM (doses to about 115 µM), inactives show top-dose activity, negative = inhibition, hits mostly inhibitors; also: potency is read from the fitted curve at half-maximal effect
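Pol iota at 10 nM preincubated 15 min with compounds at room temperature; reaction started with fluorescent substrate, 50 nM final. Fluorescence read kinetically at 0 and 10 min; buffer-only wells as negative control.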
Pol beta inh: qHTS Assay for Inhibitors of DNA Polymerase Beta | P06746 | Pol beta primer extension/strand displacement, fluorescence kinetic | Potency, µM (titrated, usually from 114 µM), for the others: at the top dose activity change, negative = inhibition, most hits filed as inhibitors | 1.3% of 340,000 active | AID 485314, 2010; also: potency is read from the fitted curve at half-maximal effect; % is scaled to controls: 0 for no effect and ±100 for the full control effect
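Pol beta (10 nM) and compounds were preincubated 15 min at room temperature, then 50 nM substrate (final) started primer extension/strand displacement. Reads were taken at 0 and 10 min; concentration-response data were fitted to a four-parameter Hill equation.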
POLK inh: qHTS for Inhibitors of Polymerase Kappa | 0.53% of 400,000 active | purified Pol kappa, fluorescent DNA synthesis assay, 10 min | Potency, µM (doses to about 107 µM), inactives show at the top dose activity, negative = inhibition, usual class: inhibitors; also: potency is read from the fitted curve at half-maximal effect; % is scaled to controls: 0 for no effect and ±100 for the full control effect
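Kinetic fluorescence readout at 0 and 10 min followed reaction start with substrate at 50 nM final. Beforehand, enzyme (10 nM Pol kappa) stood 15 min with compound at room temperature; buffer-only wells were negative controls.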
WRN helicase inh-2: qHTS for Inhibitors of WRN Helicase: Confirmatory Assay for Cherry-picked Compounds | shares compounds with WRN helicase inh-1 | WRN helicase DNA unwinding, fluorescence kinetic | Potency, µM (doses to about 57.1 µM), without a hit: at the top dose activity, negative = inhibition, usual class: inhibitors | 63% of 610 active | AID 720497, 2013; also: potency is read from the fitted curve at half-maximal effect; nearly all actives have a fitted effect of over 65% in size
TO DNA binding: qHTS for Inhibitors of WRN Helicase: Thiazole Orange DNA Binding Counterscreen; shares compounds with WRN helicase inh-1; thiazole orange DNA binding displacement, fluorescence; Potency, µM (series often up to 57.1 µM), for the others: at the top dose activity change, negative = inhibition, usual class: inhibitors; 10% of 610 active; AID 720499, 2013;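 also: drop in dye fluorescence marks compound binding to DNA; potency is read from the fitted curve at half-maximal effect; % is scaled to controls: 0 for no effect and ±100 for the full control effect; nearly all actives have a fitted effect of over 60% in size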
BLM helicase inh: qHTS for Inhibitors of WRN Helicase: BLM Helicase Counterscreen for WRN Inhibitors; shares compounds with WRN helicase inh-1; Recombinant BLM helicase DNA unwinding, red fluorescence; Potency, µM (top dose mostly 57.1 µM), for inactives: at the top dose activity change, negative = inhibition, actives largely listed as inhibitors; 60% of 610 active; AID 720503, 2013; also: potency is read from the fitted curve at half-maximal effect; nearly all actives have a fitted effect of over 60% in size
Starred values were filed as active, the others as inactive; i = inactive; ? = inconclusive; . = not tested or not shown; [ ] = another dose, or the depositor's remark. Unless noted, calls follow the shape of the dose curve; as a rule, active = well fitted curve in the direction sought with a large enough effect; inconclusive = small, poorly fitted or top-dose-only effect, or another doubt; inactive = no such curve, though single readings can be large; an effect the other way counts as inactive or inconclusive.

SMILES	WRN helicase inh-1	Pol eta inh	PI5P4Ka inh	POLI inh	Pol beta inh	POLK inh	WRN helicase inh-2	TO DNA binding	BLM helicase inh
COc1cc(/C=C2\C(=O)N(CCC#N)N=C2C)ccc1OCC(=O)Nc1ccccc1	?	-3%	2	?	25%	-18%	?	-4%	17µM*
CN1CCN(C(=O)C2CCCN(S(=O)(=O)c3ccc(Cl)cc3)C2)CC1 (stereo unspecified)	?	-13%	1	-12%	-1%	-2%	-4%	-6%	?
CC(C)COC(=O)c1ccc2c(c1O)C(=O)c1ccccc1C2=O	19µM*	?	0	4%	5%	-1%	?	-5%	?
COc1ccc(C(=O)Nc2sc3c(c2C#N)CCN(C(C)=O)C3)cc1	1%	-1%	0	27%	7%	-3%	.	.	.
COCCn1c(SCC(=O)NC2CCCC2)nc2cccnc21	2%	-8%	-2	10%	-11%	13%	.	.	.
O=C(N/N=C/C=C/c1ccc2c(c1)OCO2)c1ccc([N+](=O)[O-])cc1	-13%	4%	.	18%	2%	-15%	.	.	.
N#Cc1ccc(C(=O)Nc2cccc(S(=O)(=O)NC3=NCCC3)c2)cc1	-5%	-2%	-8	1%	.	-13%	.	.	.
OCc1nc2ccccc2[nH]1	.	.	.	13%	.	-23%	.	.	.
N#CCC(=O)Nc1ccc(C(=O)OCC(=O)NNC(=O)c2ccc(Cl)cc2)cc1	?	?	?	?	.	-12%	?	30µM*	?
COC(=O)c1c(C)nc(C)c(C(=O)OC)c1-c1ccc(OC)cc1	-3%	3%	9	14%	20%	-5%	.	.	.
COc1ccccc1OCCSc1nc(-c2ccc(C(C)(C)C)cc2)nc2cc(=O)[nH]n12	.	?	.	-18%	12%	-6%	?	?	27µM*
CC(C)ON([C@@H](C(=O)NO)C(C)C)S(=O)(=O)c1ccc(-c2ccccc2)cc1	.	.	.	.	.	-21%[60.1 µM]	.	.	.
CCOc1cccc(CNc2ccc(O)cc2)c1OCc1ccc(Cl)cc1Cl	?	?	-20	3.2µM*	-1%	-18%	-29%	-27%	?
COC(=O)Cn1ccnc1[N+](=O)[O-]	1%	2%	-4	.	.	.	.	.	.
CC(=O)N(C1=C(Cl)C(=O)c2ccccc2C1=O)C1CCCCC1	14µM*	-10%	-87*	?	7%	-13%	-27%	-16%	?
CC(=O)[C@@]1(O)Cc2c(O)c3c(c(O)c2[C@H](O[C@H]2C[C@H](N)[C@H](O)[C@H](C)O2)C1)C(=O)c1ccccc1C3=O	.	.	.	.	.	.	24µM*	i	24µM*
COc1cccc(/C=C2/C(=O)NN(c3ccc(Br)cc3)C2=O)c1O	0.67µM*	79µM*	-7	29%	?	-25%	17µM*	-23%	6.8µM*
COc1ccc(S(=O)(=O)n2ccnc2C)c(C)c1C	8%	0%	0	11%	-12%	12%	.	.	.
CCC(C(=O)N1CCN(Cc2ccc3c(c2)OCO3)CC1)n1c(=O)[nH]c2ccccc2c1=O (stereo unspecified)	-4%	-11%	-3	8%	9%	6%	.	.	.
N=C(N)c1ccc(N=Nc2c(O)ccc3c2[nH]c2ccccc23)cc1	11µM*	40µM*	-71*	-10%	.	79µM*	8.6µM*	24µM*	19µM*
Cc1c(CC(=O)N[C@@H](C)C(=O)O)c(=O)oc2c(C)c3occ(-c4ccccc4)c3cc12	-23%	4%	-20	?	-29%	?	.	.	.
N#Cc1ncc(Cc2ccccc2)nc1C#N	1.7µM*	40µM*	?	33%	7%	-13%	-10%	-7%	-19%
COC(=O)[C@@]12CCCCN1[C@H](c1ccc(-c3ccc(F)cc3)cc1)[C@@H]1C(=O)N(C)C(=O)[C@@H]12	-11%	-19%	20	?	.	-21%	.	.	.
CCCC(=O)Nc1nnc(S(=O)(=O)N(C)Cc2ccc(Cl)cc2)s1	.	-18%	.	26%	14%	-4%	.	.	.
O=C(Nc1cccc(S(=O)(=O)NC2=NCCCCC2)c1)c1cc(-c2ccncc2)nc2ccccc12	-20%	-15%	0	-8%	0%	-20%	.	.	.
SMILES	WRN helicase inh-1	Pol eta inh	PI5P4Ka inh	POLI inh	Pol beta inh	POLK inh	WRN helicase inh-2	TO DNA binding	BLM helicase inh
CC(C(=O)Nc1ccc2c(c1)OCCO2)N1Cc2ccccc2C1=O (stereo unspecified)	-3%	-4%	-1	-11%	3%	-12%	.	.	.
COc1ccc(NC(=O)/C(Cl)=C(/Cl)S(=O)(=O)Cc2ccccc2)cn1	12µM*	?	0	?	4%	-8%	?	-11%	-30%
CC1=NN(c2ccc(F)cc2)C(=O)C1C(c1cccc(O)c1)c1c(C)[nH]n(-c2ccc(F)cc2)c1=O (stereo unspecified)	?	-15%	-10	-91%	-3%	-1%	-18%	-20%	-14%
CCCCCNC(=O)c1c[nH]c2ccc(S(=O)(=O)N3CCC(C)CC3)cc2c1=O	.	-17%	.	10%	1%	-1%[60.1 µM]	.	.	.
Cc1ccc(N=Cc2cc(Cc3ccccc3Cl)cc([N+](=O)[O-])c2O)c(O)c1	28µM*	50µM*	-69*	?	16µM*	-81%	24µM*	?	22µM*
COc1ccc(/C=C2\C(=O)ON=C2c2ccccc2)cc1	32µM*	10%	-53*	?	-2%	-5%	-23%	-4%	-25%
CC(NC(=O)COC(=O)c1ccco1)C12CC3CC(CC(C3)C1)C2 (stereo unspecified)	.	.	.	-4%	.	7%	.	.	.
Cc1ccc(C(=O)NNC(=O)c2ccc(S(=O)(=O)N3CCCCC3)cc2)cc1	35µM*	-2%	-1	?	.	-17%	-17%	-2%	?

Compound activity (PubChem)
